Data as given in the supplement of paper PMC7411054.
Structures can show the parent of a compound that is named as a salt.

What was measured:
Conditions in all cases: treatment time: 24 h
A549-ACTB-RAB5A [1] = assay: lowest phenotypically active concentration; higher = less potent
How it was run: (§1)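 The reporter lines, fifteen in total and built by gene editing in A549, HepG2 and WPMY1 cells, used BFP for segmentation alongside GFP and RFP/FusionRed markers. Each was treated at 0.3, 1, 3 or 9 µM for 24 h in four wells and then imaged live, with live-cell features normalised to solvent control wells. Deviation meant ≥3 of 4 wells beyond the 95th percentile of control Euclidean distances; reproducibility meant a median replicate Pearson correlation above the 95th percentile of non-replicates. Only conditions meeting both were scored as phenotypically active.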

A549-GM130-SQSTM1 [2] = assay: as above
How it was run: as §1

A549-TUBA1B-RELA [3] = assay: as above
How it was run: as §1

HepG2-ACTB-RAB5A [4] = assay: as above
How it was run: as §1

WPMY1-CANX-COX4 [5] = assay: as above
How it was run: as §1

A549-ACTB-RAB5A [6] = assay: phenotypically active (imaging signature differs from DMSO and reproducible) at any of 0.3-9 uM (binary (1 = active, 0 = inactive)); higher = active
How it was run: as §1

A549-CANX-COX4 = assay: as above
How it was run: as §1

A549-GM130-SQSTM1 [7] = assay: as above
How it was run: as §1

A549-TP53BP1-CLTA = assay: as above
How it was run: as §1

A549-TUBA1B-RELA [8] = assay: as above
How it was run: as §1

HepG2-ACTB-RAB5A [9] = assay: as above
How it was run: as §1

HepG2-CANX-COX4 = assay: as above
How it was run: as §1

HepG2-GM130-SQSTM1 = assay: as above
How it was run: as §1

HepG2-TP53BP1-CLTA = assay: as above
How it was run: as §1

HepG2-TUBA1B-RELA = assay: as above
How it was run: as §1

WPMY1-ACTB-RAB5A = assay: as above
How it was run: as §1

WPMY1-CANX-COX4 [10] = assay: as above
How it was run: as §1

WPMY1-GM130-SQSTM1 = assay: as above
How it was run: as §1

WPMY1-TP53BP1-CLTA = assay: as above
How it was run: as §1

WPMY1-TUBA1B-RELA = assay: as above
How it was run: as §1

Structure (SMILES) | lowest phenotypically active concentration (A549-ACTB-RAB5A [1]) | lowest phenotypically active concentration (A549-GM130-SQSTM1 [2]) | lowest phenotypically active concentration (A549-TUBA1B-RELA [3]) | lowest phenotypically active concentration (HepG2-ACTB-RAB5A [4]) | lowest phenotypically active concentration (WPMY1-CANX-COX4 [5]) | phenotypically active (A549-ACTB-RAB5A [6]) | phenotypically active (A549-CANX-COX4) | phenotypically active (A549-GM130-SQSTM1 [7]) | phenotypically active (A549-TP53BP1-CLTA) | phenotypically active (A549-TUBA1B-RELA [8]) | phenotypically active (HepG2-ACTB-RAB5A [9]) | phenotypically active (HepG2-CANX-COX4) | phenotypically active (HepG2-GM130-SQSTM1) | phenotypically active (HepG2-TP53BP1-CLTA) | phenotypically active (HepG2-TUBA1B-RELA) | phenotypically active (WPMY1-ACTB-RAB5A) | phenotypically active (WPMY1-CANX-COX4 [10]) | phenotypically active (WPMY1-GM130-SQSTM1) | phenotypically active (WPMY1-TP53BP1-CLTA) | phenotypically active (WPMY1-TUBA1B-RELA)
O[C@H](CNC[C@H](O)[C@@H]1CCc2cc(F)ccc2O1)[C@@H]1CCc2cc(F)ccc2O1 [nebivolol] | 3 µM | 3 µM | 3 µM | 3 µM | 9 µM | 1 (active) | 0 (inactive) | 1 (active) | 0 (inactive) | 1 (active) | 1 (active) | 0 (inactive) | 0 (inactive) | 1 (active) | 1 (active) | 1 (active) | 1 (active) | 1 (active) | 1 (active) | 1 (active)
Clc1ccc2c(c1)C(N1CCNCC1)=Nc1ccccc1O2 [amoxapine] | 3 µM | 3 µM | 3 µM | 9 µM |  | 1 (active) | 0 (inactive) | 1 (active) | 0 (inactive) | 1 (active) | 1 (active) | 0 (inactive) | 1 (active) | 0 (inactive) | 1 (active) | 1 (active) | 0 (inactive) | 0 (inactive) | 0 (inactive) | 1 (active)
CC(=O)O[C@@H]1C[C@H]2C(C)(C)C(=O)C=C[C@]2(C)[C@H]2CC[C@@]3(C)[C@H](c4ccoc4)OC(=O)[C@H]4O[C@]43[C@@]21C [gedunin] | 3 µM | 9 µM | 9 µM |  | 9 µM | 1 (active) | 0 (inactive) | 1 (active) | 0 (inactive) | 1 (active) | 0 (inactive) | 1 (active) | 1 (active) | 1 (active) | 1 (active) | 1 (active) | 1 (active) | 1 (active) | 0 (inactive) | 0 (inactive)
CC(=O)Nc1ccc(NC(=S)NC(=O)c2ccc(C(C)(C)C)cc2)cc1 [Tenovin-1] | 1 µM | 1 µM | 1 µM |  | 9 µM | 1 (active) | 0 (inactive) | 1 (active) | 0 (inactive) | 1 (active) | 0 (inactive) | 1 (active) | 0 (inactive) | 1 (active) | 1 (active) | 1 (active) | 1 (active) | 1 (active) | 1 (active) | 1 (active)
CC(CN(C)C)CN1c2ccccc2CCc2ccccc21 (stereo unspecified) [trimipramine] | 9 µM | 9 µM | 9 µM | 9 µM | 9 µM | 1 (active) | 0 (inactive) | 1 (active) | 0 (inactive) | 1 (active) | 1 (active) | 0 (inactive) | 0 (inactive) | 0 (inactive) | 1 (active) | 1 (active) | 1 (active) | 1 (active) | 0 (inactive) | 0 (inactive)
Cc1cc2nc(NCCCO)n(CC(=O)c3cc(C(C)(C)C)c(O)c(C(C)(C)C)c3)c2cc1C | 3 µM | 3 µM | 9 µM | 9 µM |  | 1 (active) | 0 (inactive) | 1 (active) | 0 (inactive) | 1 (active) | 1 (active) | 0 (inactive) | 0 (inactive) | 0 (inactive) | 1 (active) | 0 (inactive) | 0 (inactive) | 0 (inactive) | 0 (inactive) | 0 (inactive)
CCCCCCCCCCCCC/C=C/[C@@H](O)[C@H](CO)N(C)C [N,N-Dimethylsphingosine] | 3 µM | 1 µM | 3 µM | 3 µM | 3 µM | 1 (active) | 0 (inactive) | 1 (active) | 0 (inactive) | 1 (active) | 1 (active) | 1 (active) | 1 (active) | 1 (active) | 1 (active) | 1 (active) | 1 (active) | 1 (active) | 1 (active) | 1 (active)
O=C(CCCN1CCC(O)(c2ccc(Cl)cc2)CC1)c1ccc(F)cc1 [haloperidol] | 3 µM | 9 µM | 9 µM | 9 µM |  | 1 (active) | 0 (inactive) | 1 (active) | 0 (inactive) | 1 (active) | 1 (active) | 0 (inactive) | 1 (active) | 1 (active) | 1 (active) | 0 (inactive) | 0 (inactive) | 1 (active) | 0 (inactive) | 0 (inactive)
CCSc1ccc2c(c1)N(CCCN1CCN(C)CC1)c1ccccc1S2 [thiethylperazine] | 3 µM | 3 µM | 3 µM | 9 µM | 9 µM | 1 (active) | 0 (inactive) | 1 (active) | 0 (inactive) | 1 (active) | 1 (active) | 0 (inactive) | 1 (active) | 0 (inactive) | 1 (active) | 1 (active) | 1 (active) | 1 (active) | 1 (active) | 1 (active)
CN1CCN(c2ccc(-c3cccc(CN4CCOCC4)c3)cc2NC(=O)c2c[nH]c(=O)cc2C(F)(F)F)CC1 | 9 µM | 9 µM | 9 µM |  | 9 µM | 1 (active) | 0 (inactive) | 1 (active) | 0 (inactive) | 1 (active) | 0 (inactive) | 0 (inactive) | 1 (active) | 1 (active) | 1 (active) | 0 (inactive) | 1 (active) | 1 (active) | 1 (active) | 1 (active)
Cc1cc(CS(=O)(=O)c2ccccc2)cc(OCc2ccc(CN3CCC[C@@H]3CO)cc2)c1 [PF 543 hydrochloride] | 9 µM | 9 µM | 9 µM | 9 µM |  | 1 (active) | 0 (inactive) | 1 (active) | 0 (inactive) | 1 (active) | 1 (active) | 0 (inactive) | 1 (active) | 1 (active) | 0 (inactive) | 1 (active) | 0 (inactive) | 0 (inactive) | 0 (inactive) | 0 (inactive)
COc1cc(NC(=O)c2cccc(-n3cc(NC(=O)Nc4cccc(C)c4)cn3)c2)cc(OC)c1OC | 9 µM | 3 µM | 9 µM | 9 µM |  | 1 (active) | 0 (inactive) | 1 (active) | 0 (inactive) | 1 (active) | 1 (active) | 0 (inactive) | 0 (inactive) | 0 (inactive) | 0 (inactive) | 0 (inactive) | 0 (inactive) | 1 (active) | 0 (inactive) | 1 (active)
CCN(CCO)CCCC(C)Nc1ccnc2cc(Cl)ccc12 (stereo unspecified) [hydroxychloroquine] | 9 µM | 9 µM | 9 µM |  | 9 µM | 1 (active) | 0 (inactive) | 1 (active) | 0 (inactive) | 1 (active) | 0 (inactive) | 0 (inactive) | 1 (active) | 0 (inactive) | 1 (active) | 1 (active) | 1 (active) | 1 (active) | 0 (inactive) | 1 (active)
Fc1ccc([C@@H]2CCNC[C@H]2COc2ccc3c(c2)OCO3)cc1 [paroxetine] | 3 µM | 3 µM | 3 µM | 9 µM | 9 µM | 1 (active) | 0 (inactive) | 1 (active) | 0 (inactive) | 1 (active) | 1 (active) | 0 (inactive) | 1 (active) | 1 (active) | 1 (active) | 1 (active) | 1 (active) | 1 (active) | 1 (active) | 1 (active)
CN(C)CCCN1c2ccccc2CCc2ccc(Cl)cc21 [clomipramine] | 3 µM | 9 µM | 9 µM | 9 µM | 9 µM | 1 (active) | 0 (inactive) | 1 (active) | 0 (inactive) | 1 (active) | 1 (active) | 0 (inactive) | 0 (inactive) | 1 (active) | 1 (active) | 1 (active) | 1 (active) | 1 (active) | 1 (active) | 1 (active)
